Columns and labels:
Experiment in all cases: PBM; 200 nM protein, PBS
Conditions in all cases: dsDNA, one strand shown
HESX1 [1] = target: HESX1 (Homo sapiens, UniProt Q9UBX0 95-180, R165K)
HESX1 [2] = target: HESX1 (Homo sapiens, UniProt Q9UBX0 95-180)
HESX1 [3] = target: HESX1 (Homo sapiens, UniProt Q9UBX0 95-180, R109Q)
HESX1 [4] = target: HESX1 (Homo sapiens, UniProt Q9UBX0 95-180, P111T)
HESX1 [5] = target: HESX1 (Homo sapiens, UniProt Q9UBX0 95-180, F115L)
SHOX [6] = target: SHOX (Homo sapiens, UniProt O15266 103-189)
ALX4 [7] = target: ALX4 (Homo sapiens, UniProt Q9H161 200-286)
ALX4 [8] = target: ALX4 (Homo sapiens, UniProt Q9H161 200-286, Q225E)
ALX1 [9] = target: ALX1 (Homo sapiens, UniProt Q15699 118-204, L144V)
ALX3 [10] = target: ALX3 (Homo sapiens, UniProt O95076 139-225, N203Q)
SHOX [11] = target: SHOX (Homo sapiens, UniProt O15266 103-189, R173C)
ALX1 [12] = target: ALX1 (Homo sapiens, UniProt Q15699 118-204, L144R)
ALX3 [13] = target: ALX3 (Homo sapiens, UniProt O95076 139-225)
PROP1 [14] = target: PROP1 (Homo sapiens, UniProt O75360 56-141)
PROP1 [15] = target: PROP1 (Homo sapiens, UniProt O75360 56-141, R99H)
ALX3 [16] = target: ALX3 (Homo sapiens, UniProt O95076 139-225, L168Q)
ALX3 [17] = target: ALX3 (Homo sapiens, UniProt O95076 139-225, L168V)
PROP1 [18] = target: PROP1 (Homo sapiens, UniProt O75360 56-141, F88S)
ALX1 [19] = target: ALX1 (Homo sapiens, UniProt Q15699 118-204)
ALX3 [20] = target: ALX3 (Homo sapiens, UniProt O95076 139-225, N203S)
Sequence of ALX3 (Homo sapiens, UniProt O95076 139-225, N203S) (O95076 139-225 N203S): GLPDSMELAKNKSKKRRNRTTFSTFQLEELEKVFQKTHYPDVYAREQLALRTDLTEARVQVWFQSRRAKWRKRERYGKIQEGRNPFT

Sequence of SHOX (Homo sapiens, UniProt O15266 103-189, R173C) (O15266 103-189 R173C): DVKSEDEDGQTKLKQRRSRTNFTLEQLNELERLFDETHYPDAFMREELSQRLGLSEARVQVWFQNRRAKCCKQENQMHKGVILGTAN
Sequence of SHOX (Homo sapiens, UniProt O15266 103-189) (O15266 103-189): as the sequence (O15266 103-189 R173C) above, with C71R counted along it
Sequence of ALX3 (Homo sapiens, UniProt O95076 139-225) (O95076 139-225): as the sequence (O95076 139-225 N203S) above, with S65N counted along it
Sequence of HESX1 (Homo sapiens, UniProt Q9UBX0 95-180, R109Q) (Q9UBX0 95-180 R109Q): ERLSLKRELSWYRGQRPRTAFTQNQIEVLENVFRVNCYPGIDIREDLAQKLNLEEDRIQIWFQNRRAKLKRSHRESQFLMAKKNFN
Sequence of ALX3 (Homo sapiens, UniProt O95076 139-225, N203Q) (O95076 139-225 N203Q): as the sequence (O95076 139-225 N203S) above, with S65Q counted along it
Sequence of ALX1 (Homo sapiens, UniProt Q15699 118-204, L144R) (Q15699 118-204 L144R): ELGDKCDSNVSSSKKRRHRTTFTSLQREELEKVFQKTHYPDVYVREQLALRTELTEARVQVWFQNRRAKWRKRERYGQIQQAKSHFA
Sequence of ALX1 (Homo sapiens, UniProt Q15699 118-204, L144V) (Q15699 118-204 L144V): as the sequence (Q15699 118-204 L144R) above, with R27V counted along it
Sequence of ALX3 (Homo sapiens, UniProt O95076 139-225, L168Q) (O95076 139-225 L168Q): as the sequence (O95076 139-225 N203S) above, with L30Q, S65N counted along it
Sequence of ALX1 (Homo sapiens, UniProt Q15699 118-204) (Q15699 118-204): as the sequence (Q15699 118-204 L144R) above, with R27L counted along it
Sequence of ALX4 (Homo sapiens, UniProt Q9H161 200-286) (Q9H161 200-286): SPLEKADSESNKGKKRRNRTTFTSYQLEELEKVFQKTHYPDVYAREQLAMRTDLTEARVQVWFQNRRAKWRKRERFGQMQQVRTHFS
Sequence of HESX1 (Homo sapiens, UniProt Q9UBX0 95-180) (Q9UBX0 95-180): as the sequence (Q9UBX0 95-180 R109Q) above, with Q15R counted along it
Sequence of ALX3 (Homo sapiens, UniProt O95076 139-225, L168V) (O95076 139-225 L168V): as the sequence (O95076 139-225 N203S) above, with L30V, S65N counted along it
Sequence of ALX4 (Homo sapiens, UniProt Q9H161 200-286, Q225E) (Q9H161 200-286 Q225E): as the sequence (Q9H161 200-286) above, with Q26E counted along it
Sequence of PROP1 (Homo sapiens, UniProt O75360 56-141, R99H) (O75360 56-141 R99H): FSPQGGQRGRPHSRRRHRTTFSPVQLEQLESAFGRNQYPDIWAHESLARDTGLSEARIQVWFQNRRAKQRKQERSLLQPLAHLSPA
Sequence of HESX1 (Homo sapiens, UniProt Q9UBX0 95-180, P111T) (Q9UBX0 95-180 P111T): as the sequence (Q9UBX0 95-180 R109Q) above, with Q15R, P17T counted along it
Sequence of HESX1 (Homo sapiens, UniProt Q9UBX0 95-180, R165K) (Q9UBX0 95-180 R165K): as the sequence (Q9UBX0 95-180 R109Q) above, with Q15R, R71K counted along it
Sequence of PROP1 (Homo sapiens, UniProt O75360 56-141) (O75360 56-141): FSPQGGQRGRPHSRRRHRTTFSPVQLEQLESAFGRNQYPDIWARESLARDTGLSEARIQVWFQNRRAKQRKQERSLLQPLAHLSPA
Sequence of HESX1 (Homo sapiens, UniProt Q9UBX0 95-180, F115L) (Q9UBX0 95-180 F115L): as the sequence (Q9UBX0 95-180 R109Q) above, with Q15R, F21L counted along it
Sequence of PROP1 (Homo sapiens, UniProt O75360 56-141, F88S) (O75360 56-141 F88S): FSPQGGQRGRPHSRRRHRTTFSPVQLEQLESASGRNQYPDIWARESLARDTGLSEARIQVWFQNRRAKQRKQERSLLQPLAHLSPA

Sequence	binding signal (HESX1 [1])	binding signal (HESX1 [2])	binding signal (HESX1 [3])	binding signal (HESX1 [4])	binding signal (HESX1 [5])	binding signal (SHOX [6])	binding signal (ALX4 [7])	binding signal (ALX4 [8])	binding signal (ALX1 [9])	binding signal (ALX3 [10])	binding signal (SHOX [11])	binding signal (ALX1 [12])	binding signal (ALX3 [13])	binding signal (PROP1 [14])	binding signal (PROP1 [15])	binding signal (ALX3 [16])	binding signal (ALX3 [17])	binding signal (PROP1 [18])	binding signal (ALX1 [19])	binding signal (ALX3 [20])
CCCTACGG	6.51 upbm affinity estimate (log intensity, higher = more binding, comparable within an allelic series)	6.45 upbm affinity estimate (log intensity, higher = more binding, comparable within an allelic series)	6.54 upbm affinity estimate (log intensity, higher = more binding, comparable within an allelic series)	6.48 upbm affinity estimate (log intensity, higher = more binding, comparable within an allelic series)	6.43 upbm affinity estimate (log intensity, higher = more binding, comparable within an allelic series)															
ATCAATTA	13.5 upbm affinity estimate (log intensity, higher = more binding, comparable within an allelic series)	13.4 upbm affinity estimate (log intensity, higher = more binding, comparable within an allelic series)	10.2 upbm affinity estimate (log intensity, higher = more binding, comparable within an allelic series)	12.1 upbm affinity estimate (log intensity, higher = more binding, comparable within an allelic series)	8.22 upbm affinity estimate (log intensity, higher = more binding, comparable within an allelic series)	12.6 upbm affinity estimate (log intensity, higher = more binding, comparable within an allelic series)	14.2 upbm affinity estimate (log intensity, higher = more binding, comparable within an allelic series)	13.7 upbm affinity estimate (log intensity, higher = more binding, comparable within an allelic series)	12 upbm affinity estimate (log intensity, higher = more binding, comparable within an allelic series)	8.5 upbm affinity estimate (log intensity, higher = more binding, comparable within an allelic series)	10.1 upbm affinity estimate (log intensity, higher = more binding, comparable within an allelic series)	11.8 upbm affinity estimate (log intensity, higher = more binding, comparable within an allelic series)	12.7 upbm affinity estimate (log intensity, higher = more binding, comparable within an allelic series)	11.8 upbm affinity estimate (log intensity, higher = more binding, comparable within an allelic series)	12.2 upbm affinity estimate (log intensity, higher = more binding, comparable within an allelic series)	10.9 upbm affinity estimate (log intensity, higher = more binding, comparable within an allelic series)	10.4 upbm affinity estimate (log intensity, higher = more binding, comparable within an allelic series)	7.84 upbm affinity estimate (log intensity, higher = more binding, comparable within an allelic series)	12.8 upbm affinity estimate (log intensity, higher = more binding, comparable within an allelic series)	8.66 upbm affinity estimate (log intensity, higher = more binding, comparable within an allelic series)
AATTAACA	11.9 upbm affinity estimate (log intensity, higher = more binding, comparable within an allelic series)	12 upbm affinity estimate (log intensity, higher = more binding, comparable within an allelic series)	9.41 upbm affinity estimate (log intensity, higher = more binding, comparable within an allelic series)	10.7 upbm affinity estimate (log intensity, higher = more binding, comparable within an allelic series)	8.02 upbm affinity estimate (log intensity, higher = more binding, comparable within an allelic series)	11.9 upbm affinity estimate (log intensity, higher = more binding, comparable within an allelic series)	13.9 upbm affinity estimate (log intensity, higher = more binding, comparable within an allelic series)	13.2 upbm affinity estimate (log intensity, higher = more binding, comparable within an allelic series)	11.7 upbm affinity estimate (log intensity, higher = more binding, comparable within an allelic series)	8.55 upbm affinity estimate (log intensity, higher = more binding, comparable within an allelic series)	9.76 upbm affinity estimate (log intensity, higher = more binding, comparable within an allelic series)	11.3 upbm affinity estimate (log intensity, higher = more binding, comparable within an allelic series)	12.5 upbm affinity estimate (log intensity, higher = more binding, comparable within an allelic series)	11.3 upbm affinity estimate (log intensity, higher = more binding, comparable within an allelic series)	11.1 upbm affinity estimate (log intensity, higher = more binding, comparable within an allelic series)	10.6 upbm affinity estimate (log intensity, higher = more binding, comparable within an allelic series)	10.2 upbm affinity estimate (log intensity, higher = more binding, comparable within an allelic series)	7.88 upbm affinity estimate (log intensity, higher = more binding, comparable within an allelic series)	12.4 upbm affinity estimate (log intensity, higher = more binding, comparable within an allelic series)	8.67 upbm affinity estimate (log intensity, higher = more binding, comparable within an allelic series)
AATTAGTC	11.5 upbm affinity estimate (log intensity, higher = more binding, comparable within an allelic series)	11.8 upbm affinity estimate (log intensity, higher = more binding, comparable within an allelic series)	8.88 upbm affinity estimate (log intensity, higher = more binding, comparable within an allelic series)	10.4 upbm affinity estimate (log intensity, higher = more binding, comparable within an allelic series)	7.67 upbm affinity estimate (log intensity, higher = more binding, comparable within an allelic series)	11.7 upbm affinity estimate (log intensity, higher = more binding, comparable within an allelic series)		12.8 upbm affinity estimate (log intensity, higher = more binding, comparable within an allelic series)	11.5 upbm affinity estimate (log intensity, higher = more binding, comparable within an allelic series)	8.3 upbm affinity estimate (log intensity, higher = more binding, comparable within an allelic series)	9.37 upbm affinity estimate (log intensity, higher = more binding, comparable within an allelic series)	11.1 upbm affinity estimate (log intensity, higher = more binding, comparable within an allelic series)	12.2 upbm affinity estimate (log intensity, higher = more binding, comparable within an allelic series)	11.1 upbm affinity estimate (log intensity, higher = more binding, comparable within an allelic series)	11 upbm affinity estimate (log intensity, higher = more binding, comparable within an allelic series)	10.3 upbm affinity estimate (log intensity, higher = more binding, comparable within an allelic series)	9.88 upbm affinity estimate (log intensity, higher = more binding, comparable within an allelic series)	7.67 upbm affinity estimate (log intensity, higher = more binding, comparable within an allelic series)	12.1 upbm affinity estimate (log intensity, higher = more binding, comparable within an allelic series)	8.39 upbm affinity estimate (log intensity, higher = more binding, comparable within an allelic series)
CTAATTAC	13.2 upbm affinity estimate (log intensity, higher = more binding, comparable within an allelic series)	13.2 upbm affinity estimate (log intensity, higher = more binding, comparable within an allelic series)	9.51 upbm affinity estimate (log intensity, higher = more binding, comparable within an allelic series)	11.8 upbm affinity estimate (log intensity, higher = more binding, comparable within an allelic series)	7.95 upbm affinity estimate (log intensity, higher = more binding, comparable within an allelic series)	12.8 upbm affinity estimate (log intensity, higher = more binding, comparable within an allelic series)	14.4 upbm affinity estimate (log intensity, higher = more binding, comparable within an allelic series)	13.8 upbm affinity estimate (log intensity, higher = more binding, comparable within an allelic series)	12.2 upbm affinity estimate (log intensity, higher = more binding, comparable within an allelic series)	8.37 upbm affinity estimate (log intensity, higher = more binding, comparable within an allelic series)	10.1 upbm affinity estimate (log intensity, higher = more binding, comparable within an allelic series)	11.8 upbm affinity estimate (log intensity, higher = more binding, comparable within an allelic series)	12.9 upbm affinity estimate (log intensity, higher = more binding, comparable within an allelic series)	12 upbm affinity estimate (log intensity, higher = more binding, comparable within an allelic series)	12 upbm affinity estimate (log intensity, higher = more binding, comparable within an allelic series)	11 upbm affinity estimate (log intensity, higher = more binding, comparable within an allelic series)	10.5 upbm affinity estimate (log intensity, higher = more binding, comparable within an allelic series)	7.85 upbm affinity estimate (log intensity, higher = more binding, comparable within an allelic series)	12.9 upbm affinity estimate (log intensity, higher = more binding, comparable within an allelic series)	8.5 upbm affinity estimate (log intensity, higher = more binding, comparable within an allelic series)
ATAATTAG	13.4 upbm affinity estimate (log intensity, higher = more binding, comparable within an allelic series)	13.4 upbm affinity estimate (log intensity, higher = more binding, comparable within an allelic series)	9.82 upbm affinity estimate (log intensity, higher = more binding, comparable within an allelic series)	12 upbm affinity estimate (log intensity, higher = more binding, comparable within an allelic series)	8.28 upbm affinity estimate (log intensity, higher = more binding, comparable within an allelic series)	13 upbm affinity estimate (log intensity, higher = more binding, comparable within an allelic series)	14.4 upbm affinity estimate (log intensity, higher = more binding, comparable within an allelic series)	14.2 upbm affinity estimate (log intensity, higher = more binding, comparable within an allelic series)	12.3 upbm affinity estimate (log intensity, higher = more binding, comparable within an allelic series)	8.56 upbm affinity estimate (log intensity, higher = more binding, comparable within an allelic series)	10.3 upbm affinity estimate (log intensity, higher = more binding, comparable within an allelic series)	11.9 upbm affinity estimate (log intensity, higher = more binding, comparable within an allelic series)	12.9 upbm affinity estimate (log intensity, higher = more binding, comparable within an allelic series)	12.1 upbm affinity estimate (log intensity, higher = more binding, comparable within an allelic series)	12.1 upbm affinity estimate (log intensity, higher = more binding, comparable within an allelic series)	11.2 upbm affinity estimate (log intensity, higher = more binding, comparable within an allelic series)	10.8 upbm affinity estimate (log intensity, higher = more binding, comparable within an allelic series)	7.99 upbm affinity estimate (log intensity, higher = more binding, comparable within an allelic series)	12.9 upbm affinity estimate (log intensity, higher = more binding, comparable within an allelic series)	8.75 upbm affinity estimate (log intensity, higher = more binding, comparable within an allelic series)
CAATTACC	12.7 upbm affinity estimate (log intensity, higher = more binding, comparable within an allelic series)	12.6 upbm affinity estimate (log intensity, higher = more binding, comparable within an allelic series)	8.97 upbm affinity estimate (log intensity, higher = more binding, comparable within an allelic series)	10.9 upbm affinity estimate (log intensity, higher = more binding, comparable within an allelic series)	7.62 upbm affinity estimate (log intensity, higher = more binding, comparable within an allelic series)	11.8 upbm affinity estimate (log intensity, higher = more binding, comparable within an allelic series)	13.9 upbm affinity estimate (log intensity, higher = more binding, comparable within an allelic series)	12.9 upbm affinity estimate (log intensity, higher = more binding, comparable within an allelic series)	11.6 upbm affinity estimate (log intensity, higher = more binding, comparable within an allelic series)	8.27 upbm affinity estimate (log intensity, higher = more binding, comparable within an allelic series)	9.24 upbm affinity estimate (log intensity, higher = more binding, comparable within an allelic series)	11.3 upbm affinity estimate (log intensity, higher = more binding, comparable within an allelic series)	12.4 upbm affinity estimate (log intensity, higher = more binding, comparable within an allelic series)	11.3 upbm affinity estimate (log intensity, higher = more binding, comparable within an allelic series)	11.5 upbm affinity estimate (log intensity, higher = more binding, comparable within an allelic series)	10.3 upbm affinity estimate (log intensity, higher = more binding, comparable within an allelic series)	9.72 upbm affinity estimate (log intensity, higher = more binding, comparable within an allelic series)	7.4 upbm affinity estimate (log intensity, higher = more binding, comparable within an allelic series)	12.4 upbm affinity estimate (log intensity, higher = more binding, comparable within an allelic series)	8.36 upbm affinity estimate (log intensity, higher = more binding, comparable within an allelic series)
GTAATTGA	12.5 upbm affinity estimate (log intensity, higher = more binding, comparable within an allelic series)	12.6 upbm affinity estimate (log intensity, higher = more binding, comparable within an allelic series)	8.99 upbm affinity estimate (log intensity, higher = more binding, comparable within an allelic series)	11 upbm affinity estimate (log intensity, higher = more binding, comparable within an allelic series)	7.6 upbm affinity estimate (log intensity, higher = more binding, comparable within an allelic series)	11.9 upbm affinity estimate (log intensity, higher = more binding, comparable within an allelic series)	13.8 upbm affinity estimate (log intensity, higher = more binding, comparable within an allelic series)	12.8 upbm affinity estimate (log intensity, higher = more binding, comparable within an allelic series)	11.7 upbm affinity estimate (log intensity, higher = more binding, comparable within an allelic series)	8.3 upbm affinity estimate (log intensity, higher = more binding, comparable within an allelic series)	9.41 upbm affinity estimate (log intensity, higher = more binding, comparable within an allelic series)	11.2 upbm affinity estimate (log intensity, higher = more binding, comparable within an allelic series)	12.4 upbm affinity estimate (log intensity, higher = more binding, comparable within an allelic series)	11.3 upbm affinity estimate (log intensity, higher = more binding, comparable within an allelic series)	11.5 upbm affinity estimate (log intensity, higher = more binding, comparable within an allelic series)	10.4 upbm affinity estimate (log intensity, higher = more binding, comparable within an allelic series)	9.76 upbm affinity estimate (log intensity, higher = more binding, comparable within an allelic series)	7.49 upbm affinity estimate (log intensity, higher = more binding, comparable within an allelic series)	12.3 upbm affinity estimate (log intensity, higher = more binding, comparable within an allelic series)	8.44 upbm affinity estimate (log intensity, higher = more binding, comparable within an allelic series)
